# According to the supplement of paper PMC4466140:
# B1: unnamed (peptide)
# chain: VKPRQLFPIPLNKVD
# Target: ScBbc1
# Experiment: SPOT peptide array binding signal intensity (averaged, normalized) (arbitrary units (background-subtracted, floor 0; scale differs between SH3 domains)); higher = stronger binding of the SH3 domain to the peptide
# Summary of the method: (§1)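 The binding signal is the normalized, background-subtracted spot intensity averaged over replicates; its arbitrary units differ between domains. It was obtained by incubating 10 μg/ml GST-fused SH3 domains from four yeast species overnight at 4°C in TBS-based blocking buffer on cellulose membranes with synthetic 15-mer peptides, cysteines replaced by serines, then detecting with anti-GST antibody, HRP anti-mouse secondary and luminol.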
row,Binder,SPOT peptide array binding signal intensity
1,B1,≤ 0

# Target: ScBem1-D1
# Experiment: as above
# Summary of the method: as §1
row,Binder,SPOT peptide array binding signal intensity
1,B1,≤ 0

# Target: ScBzz1-D1
# Experiment: as above
# Summary of the method: as §1
row,Binder,SPOT peptide array binding signal intensity
1,B1,17

# Target: ScBzz1-D2
# Experiment: as above
# Summary of the method: as §1
row,Binder,SPOT peptide array binding signal intensity
1,B1,135

# Target: ScCyk3
# Experiment: as above
# Summary of the method: as §1
row,Binder,SPOT peptide array binding signal intensity
1,B1,3

# Target: ScFus1
# Experiment: as above
# Summary of the method: as §1
row,Binder,SPOT peptide array binding signal intensity
1,B1,11

# Target: ScHof1
# Experiment: as above
# Summary of the method: as §1
row,Binder,SPOT peptide array binding signal intensity
1,B1,3.75

# Target: ScHse1
# Experiment: as above
# Summary of the method: as §1
row,Binder,SPOT peptide array binding signal intensity
1,B1,196

# Target: ScLsb1
# Experiment: as above
# Summary of the method: as §1
row,Binder,SPOT peptide array binding signal intensity
1,B1,374

# Target: ScLsb2
# Experiment: as above
# Summary of the method: as §1
row,Binder,SPOT peptide array binding signal intensity
1,B1,201

# Target: ScLsb3
# Experiment: as above
# Summary of the method: as §1
row,Binder,SPOT peptide array binding signal intensity
1,B1,54.5

# Target: ScLsb4
# Experiment: as above
# Summary of the method: as §1
row,Binder,SPOT peptide array binding signal intensity
1,B1,≤ 0

# Target: ScMyo3
# Experiment: as above
# Summary of the method: as §1
row,Binder,SPOT peptide array binding signal intensity
1,B1,2

# Target: ScMyo5
# Experiment: as above
# Summary of the method: as §1
row,Binder,SPOT peptide array binding signal intensity
1,B1,4

# Target: ScNbp2
# Experiment: as above
# Summary of the method: as §1
row,Binder,SPOT peptide array binding signal intensity
1,B1,18

# Target: ScPex13
# Experiment: as above
# Summary of the method: as §1
row,Binder,SPOT peptide array binding signal intensity
1,B1,1.5

# Target: ScRvs167
# Experiment: as above
# Summary of the method: as §1
row,Binder,SPOT peptide array binding signal intensity
1,B1,48.3

# Target: ScSho1
# Experiment: as above
# Summary of the method: as §1
row,Binder,SPOT peptide array binding signal intensity
1,B1,139

# Target: ScSla1-D1-D2
# Experiment: as above
# Summary of the method: as §1
row,Binder,SPOT peptide array binding signal intensity
1,B1,1.5

# Target: ScSla1-D3
# Experiment: as above
# Summary of the method: as §1
row,Binder,SPOT peptide array binding signal intensity
1,B1,≤ 0

# Target: SpAbp1-D1
# Experiment: as above
# Summary of the method: as §1
row,Binder,SPOT peptide array binding signal intensity
1,B1,29

# Target: SpBbc1
# Experiment: as above
# Summary of the method: as §1
row,Binder,SPOT peptide array binding signal intensity
1,B1,≤ 0

# Target: SpBzz1-D1
# Experiment: as above
# Summary of the method: as §1
row,Binder,SPOT peptide array binding signal intensity
1,B1,156

# Target: SpBzz1-D2
# Experiment: as above
# Summary of the method: as §1
row,Binder,SPOT peptide array binding signal intensity
1,B1,≤ 0

# Target: SpCyk3
# Experiment: as above
# Summary of the method: as §1
row,Binder,SPOT peptide array binding signal intensity
1,B1,≤ 0

# Target: SpHof1
# Experiment: as above
# Summary of the method: as §1
row,Binder,SPOT peptide array binding signal intensity
1,B1,11.5

# Target: SpHof1-2
# Experiment: as above
# Summary of the method: as §1
row,Binder,SPOT peptide array binding signal intensity
1,B1,5.5

# Target: SpHof1-3
# Experiment: as above
# Summary of the method: as §1
row,Binder,SPOT peptide array binding signal intensity
1,B1,310

# Target: SpHse1
# Experiment: as above
# Summary of the method: as §1
row,Binder,SPOT peptide array binding signal intensity
1,B1,84.5

# Target: SpLsb1
# Experiment: as above
# Summary of the method: as §1
row,Binder,SPOT peptide array binding signal intensity
1,B1,133

# Target: SpLsb4
# Experiment: as above
# Summary of the method: as §1
row,Binder,SPOT peptide array binding signal intensity
1,B1,28.5

# Target: SpMyo1
# Experiment: as above
# Summary of the method: as §1
row,Binder,SPOT peptide array binding signal intensity
1,B1,3.25

# Target: SpNbp2
# Experiment: as above
# Summary of the method: as §1
row,Binder,SPOT peptide array binding signal intensity
1,B1,21.5

# Target: SpPex13
# Experiment: as above
# Summary of the method: as §1
row,Binder,SPOT peptide array binding signal intensity
1,B1,6

# Target: SpRvs167
# Experiment: as above
# Summary of the method: as §1
row,Binder,SPOT peptide array binding signal intensity
1,B1,10

# Target: SpSla1-D1-D2
# Experiment: as above
# Summary of the method: as §1
row,Binder,SPOT peptide array binding signal intensity
1,B1,≤ 0

# Target: SpSla1-D3
# Experiment: as above
# Summary of the method: as §1
row,Binder,SPOT peptide array binding signal intensity
1,B1,≤ 0
